Source: PubChem
Compounds with a hit are over-represented: about 19% of the library has one in this group of screens.
DT40 TDP1 no CPT: qHTS for Inhibitors of human tyrosyl-DNA phosphodiesterase 1 (TDP1): qHTS in cells in absence of CPT; DT40 Tdp1-/- hTDP1 cells, no CPT, ATP luminescence, 48 h; Potency, µM (top dose mostly 46.2 µM), without a hit: at the highest dose activity change, negative = growth inhibition, hits mostly inhibitors; 420,000 compounds, 15% hits; AID 686978, 2013; further: potency means the concentration at half of the fitted maximal effect; on the % scale 0 is the no-effect control and ±100 the full control effect; nearly all actives have a fitted effect of over 55% in size
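Growth kinetics read by CellTiter-Glo luminescence after ≥48 hr at 37 °C. Cells: DT40 Tdp1-/- stably carrying human TDP1, 400 per well, compound exposure in the absence of CPT (DMSO vehicle).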
DT40 TDP1 CPT: growth inhibition of DT40 Tdp1-/-;hTDP1 cells with camptothecin (screen for TDP1 inhibitors); chicken DT40 Tdp1-/-;hTDP1 cells + 20 nM CPT, ATP luminescence, 48 h; Potency, µM (titrated, usually from 46.2 µM), without a hit: top-dose activity change, negative = growth inhibition, usual class: inhibitors; 420,000 compounds, 12% hits; further: potency means the concentration at half of the fitted maximal effect; on the % scale 0 is the no-effect control and ±100 the full control effect; nearly all actives have a fitted effect of over 55% in size
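Cell growth measured by CellTiter-Glo luminescence after a minimum 48 h, 37 C compound exposure with 20 nM CPT in Tdp1-knockout DT40 cells stably expressing hTDP1, seeded 400/well; qHTS titration format.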
TGFb SMAD3 inh: TGF-b pathway inhibition; Potency, µM (highest dose often 46.1 µM), for the others: at the highest dose activity, negative = inhibition, actives largely listed as inhibitors; 410,000 compounds, 1.2% hits; HepG2 CAGA-GFP TGF-b/SMAD3 reporter, GFP fluorescence, 18 h; TGF-beta stimulated, 500 pg/mL final; further: potency means the concentration at half of the fitted maximal effect; on the % scale 0 is the no-effect control and ±100 the full control effect; nearly all actives have a fitted effect of over 65% in size
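HEPG2 CAGA-GFP reporter cells (1000/well, DMEM with 1% FBS) received compounds, then recombinant TGF-beta at 500 pg/mL final for 18 hours at 37 degrees C. Per-cell GFP summed per well was normalised to unstimulated and stimulated DMSO controls before curve fitting.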
IL-1B inflam inh: inhibitors of inflammasome signaling (IL-1 beta secretion); THP-1 LPS/ATP IL-1B secretion, AlphaLISA, 16 h; active compounds read low; activity change, % at 57.5 µM; 360,000 compounds, 4.7% hits; AID 743279; in the data active means activity change below about -50%; inconclusive means mostly about -30% to -49%; further: on the % scale 0 is the no-effect control and ±100 the full control effect
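Secreted IL-1B measured by AlphaLISA bead assay after 16 h compound exposure of THP-1 cells; compounds (final up to 57.5 uM) added 1 h before LPS (250 ng/mL) and ATP (1.25 mM) stimulation; lower signal means less secretion.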
ASM inhibitor: inhibitors of human secretory acid sphingomyelinase. AID 504937. placental ASM, HMU-PC fluorogenic substrate, 60 min. 340,000 compounds, 0.006% hits. P17405. Potency, µM (highest dose often 57.5 µM), inactives show top-dose activity change, negative = inhibition, actives largely listed as inhibitors; further: potency means the concentration at half of the fitted maximal effect
Target sequence (P17405 47-631 limits assumed): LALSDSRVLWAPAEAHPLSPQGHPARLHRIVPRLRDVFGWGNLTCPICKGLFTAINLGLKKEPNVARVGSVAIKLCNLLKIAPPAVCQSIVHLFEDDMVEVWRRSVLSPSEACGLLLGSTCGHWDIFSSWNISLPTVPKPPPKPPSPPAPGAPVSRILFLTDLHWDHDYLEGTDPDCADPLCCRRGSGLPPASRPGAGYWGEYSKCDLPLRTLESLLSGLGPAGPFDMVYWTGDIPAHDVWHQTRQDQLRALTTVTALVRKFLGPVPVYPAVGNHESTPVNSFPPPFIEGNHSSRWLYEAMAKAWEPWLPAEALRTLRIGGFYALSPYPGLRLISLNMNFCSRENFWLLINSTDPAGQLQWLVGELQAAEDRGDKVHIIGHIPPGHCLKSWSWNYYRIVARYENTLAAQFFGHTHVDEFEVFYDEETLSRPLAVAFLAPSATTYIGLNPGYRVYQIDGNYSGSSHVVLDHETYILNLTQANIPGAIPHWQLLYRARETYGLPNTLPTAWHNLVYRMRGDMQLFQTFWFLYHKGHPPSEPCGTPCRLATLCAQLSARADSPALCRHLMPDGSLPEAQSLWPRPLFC
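Fluorescence read-out (Ex 386 nm, Em 447 nm) after stopping the reaction at pH 10. Enzyme: ASM from human placenta; substrate HMU-PC0, 9 uM final; 60 min, 37 °C. Compound preincubation 10 min, ambient temperature.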
HepG2 tox: kills HepG2 cells in TGF-b inhibitor counter-screen; HepG2 CAGA-GFP viability, ATP luminescence, 18 h; Potency, µM (series often up to 46.1 µM), for the others: at the highest dose activity change, negative = cytotoxicity, hits mostly cytotoxic; 410,000 compounds, 0.76% hits; AID 588856; further: potency means the concentration at half of the fitted maximal effect
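HepG2 CAGA-GFP cells (1000/well, DMEM with 1% FBS) received compound, then TGF-beta at 500 pg/mL final, and were incubated 18 hours at 37 degrees C. Viability was read by CellTiter-Glo luminescence. Media-only wells were set as complete cell-killing and DMSO as no toxicity.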
* = called active by the depositor; ? = inconclusive; · = not tested or not shown; ! = not confirmed by another sample. Unless noted, the call rests on the fitted dose curve; in most records, active means well fitted curve in the direction sought with a large enough effect; inconclusive means small, poorly fitted or top-dose-only effect, or another doubt; inactive means no such curve, though single readings can be large; an effect the other way counts as inactive or inconclusive.

SMILES	DT40 TDP1 no CPT	DT40 TDP1 CPT	TGFb SMAD3 inh	IL-1B inflam inh	ASM inhibitor	HepG2 tox
CCOc1cc2sc(N3CCC(C(=O)Nc4ccc(C(C)C)cc4)CC3)nc2cc1Br	?	?	12%	·	·	-38%
COc1ccc(-c2csc3ncnc(N4CCN(CCO)CC4)c23)cc1	?	-23%	11%	-15	0%	-4%
Cc1ccc(Cc2c(C3CCCCC3)nc3ccc(Br)cn23)cc1	21µM*	?	?	8	·	-13%
Nc1cn(C2OC(CO)C(O)C2O)c(=O)[nH]c1=O (stereo unspecified)	0%	-4%	1%	30	5%	-1%
COc1ccc(N(CC(=O)NCCSc2ccc(C)cc2)S(=O)(=O)c2ccccc2)c(OC)c1	?	?	6%	-9	-2%	0%
CC(C)CC(=O)NC(=S)Nc1ccc(N2CCOCC2)c(Cl)c1	?	-19%	-18%	8	-6%	-11%
O=C(COc1ccc(F)cc1)Nc1ccc2nc(SCC(=O)N3CCOCC3)sc2c1	12µM*	10µM*	-3%	·	·	-33%
S=c1nc(-c2ccccc2)[nH]n1-c1ccccc1	23µM*	-20%	-4%	7	2%	-8%
CCN(C[C@H]1N[C@@](Cc2ccccc2)(C(=O)OC)[C@H]2C(=O)N(Cc3ccccc3)C(=O)[C@@H]12)C(=O)COc1ccccc1	18µM*	21µM*	?	-21	-3%	-15%
CC1CC(C)CN(C(=O)CCC(=O)Nc2nnc(C(C)C)s2)C1 (stereo unspecified)	-22%	10%	-4%	7	-1%	-37%
CCC(=O)N1c2ccccc2CC1C(=O)N1CCN(c2cccc(Cl)c2)CC1 (stereo unspecified)	-27%	?	10%	·	·	1%
CCN(CC(=O)Nc1ccc(NC(C)=O)cc1)C(=O)c1cc(CN2C(=O)c3ccccc3C2=O)ccc1OC	7%	13%	?	-10	0%	-2%
C[C@@H]1CCC(=O)N(CC[C@H](Sc2ccccc2)c2ccccc2)CC1	13µM*	13µM*	18µM*!	0	-10%	-2%
Cc1ccc(SCC(=O)Nc2cc(S(=O)(=O)N3CCCCC3)ccc2C)cc1	?	?	-29%	-25	-2%	-1%
O=C(CCCN1CCC(O)(c2ccc(Cl)cc2)CC1)c1ccc(F)cc1	16µM*!	27µM*!	-1%	-68*	-7%	-54%
O=C(NCC1CCCO1)c1ccc(S(=O)(=O)N2CCC(c3nc4ccc(Cl)cc4[nH]3)CC2)cc1 (stereo unspecified)	23µM*	26µM*	?	-27	-2%	-33%
Cc1ccc(S(=O)(=O)c2cnc(SCC(=O)Nc3cc(C)cc(C)c3)nc2N)cc1	16µM*	?	?	·	·	-4%
COc1ccc(CN(CCC(c2ccc3c(c2)OCO3)c2ccccc2OC)C(C)=O)cc1 (stereo unspecified)	21µM*	?	13µM*	·	·	-31%
O=C1NC2(CCCCCC2)C(=O)N1Cc1ccc(F)cc1Cl	-16%	-1%	1%	11	-1%	-36%
Cc1ccc(Nc2c(C(C)C)c(C)c(C#N)c3nc4ccccc4n23)cc1	15µM*	18µM*	?	·	·	-27%
COc1ccc(-c2csc3nc(-c4cccnc4)nc(Cl)c23)cc1OC	?	?	-18%	-87*	-4%	-10%
COc1ccc(C(=O)c2ccccc2)cc1Br	0%	-17%	0%	-53*	-4%	-2%
